Assay outcomes deposited in PubChem by National Center for Advancing Translational Sciences (NCATS).
MARV entry inh: qHTS for inhibitors of binding or entry into cells for Marburg Virus; hit rate 1.8% among 300,000; AID 540276, 2011; Marburg virus pseudotyped entry inhibition, cell reporter; Potency, µM (top dose mostly 37.8 µM), without a hit: top-dose activity change, negative = inhibition, actives largely listed as inhibitors; calls by dose curve; tested in HEK293 cells; note: potency is the fitted concentration of half-maximal effect; % is set by controls: 0 for no effect and ±100 for the full control effect
HCV inh: qHTS Assay for Inhibitors of Hepatitis C Virus (HCV). Huh7.5.1 HCVcc-Cre infection, luciferase reporter, 44 h. Potency, µM (series often up to 41.8 µM), inactives show at the top dose activity change, negative = inhibition, usual class: inhibitors. hit rate 3.4% among 340,000; active = well fitted inhibition curve with a large enough effect; inconclusive = small, poorly fitted or top-dose-only effect, or another doubt; inactive = no such curve, though single readings can be large or run the other way; note: potency is the fitted concentration of half-maximal effect; % is set by controls: 0 for no effect and ±100 for the full control effect
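Infectious HCV cell culture screen: compound-treated cells (1,000/well, pre-plated 4 h) are infected with HCVcc-Cre at roughly 0.5 moi and grown 44 h. Infection is quantified by luciferase signal after 15 min substrate incubation at room temperature.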
FMDV antiviral: High Throughput Screening for Foot and Mouth Disease Virus Antivirals. FMDV antiviral cell-based qHTS. Potency, µM (top dose mostly 57.9 µM), for inactives: at the highest dose activity change, negative = inhibition, actives largely listed as inhibitors. hit rate 1.2% among 410,000. AID 1159524, 2015; calls by dose curve; tested in HEK293T cells; note: read-out not given here; potency is the fitted concentration of half-maximal effect; % is set by controls: 0 for no effect and ±100 for the full control effect; nearly all actives have a fitted effect of over 45% in size
Shiga toxin inh: A qHTS for Small Molecule Inhibitors of Shiga Toxin; hit rate 9.2% among 290,000; Vero cells, Shiga toxin protein synthesis inhibition reporter; inhibition, % at 38.7 µM; AID 2315, 2010; in the data active = inhibition mostly above about 28%, no sharp cut-off; inactive = mostly below about 43%; note: 0% is about no effect
CHX counter: Cycloheximide Counterscreen for Small Molecule Inhibitors of Shiga Toxin | cell reporter, cycloheximide protein synthesis inhibition counterscreen | hit rate 12% among 300,000 | max response, %; in the data active = max response mostly above about 13%, no sharp cut-off; inactive = mostly below about 14%; note: read at 38.3 µM for the half of the compounds with a filed dose; 0% is about no effect
LASV entry inh: qHTS for Inhibitors of binding or entry into cells for Lassa Virus; Lassa virus pseudotype entry inhibition, cell reporter; Potency, µM (series often up to 37.9 µM), for the others: top-dose activity change, negative = inhibition, actives largely listed as inhibitors; hit rate 1.2% among 300,000; AID 540256, 2011; calls by dose curve; tested in HEK293 cells; note: potency is the fitted concentration of half-maximal effect; % is set by controls: 0 for no effect and ±100 for the full control effect; nearly all actives have a fitted effect of over 50% in size
* hit, by the source's call; [ ] = remark or other dose. Sampled rows, rich in hits. Any-hit rate of the full collection: about 13%.

How did Cc1ccccc1C(=O)OCc1nnc(-c2ccc(Cl)cc2)o1 do in these assays?
MARV entry inh: inconclusive; HCV inh: 3%; FMDV antiviral: 3%; Shiga toxin inh: 45*; CHX counter: 25*; LASV entry inh: 16%[46.1 µM]

How did O=C(NCCc1c[nH]c2ccccc12)c1ccc(F)cc1F do in these assays?
MARV entry inh: inconclusive; HCV inh: 4%; FMDV antiviral: 51%; Shiga toxin inh: 116*; CHX counter: 25*; LASV entry inh: -3%[46.1 µM]

How did C=CCSC1=Nc2sccc2C2=NC(=O)CN12 do in these assays?
MARV entry inh: 3%[46.1 µM]; HCV inh: -2%; FMDV antiviral: -17%; Shiga toxin inh: -11; CHX counter: 1; LASV entry inh: 14%

What do the screens show for `CC(C)CCOc1ccc(C(=O)NCCC(=O)N2CCOCC2)cc1`?
MARV entry inh: 22%; HCV inh: -1%; FMDV antiviral: 1%; Shiga toxin inh: 41*; CHX counter: 18*; LASV entry inh: 29%

How did CCOc1ncccc1C(=O)Nc1cccc(S(=O)(=O)NC2=NCCC2)c1 do in these assays?
HCV inh: -4%; FMDV antiviral: 1%

Results for CC1CCCC(C)N1C(=O)c1ccc(S(=O)(=O)N2CCCC2)cc1 (stereo unspecified) ?
HCV inh: 5%; FMDV antiviral: -18%

Results for CCCCN(CC)CCNC(=O)CNC(=O)Cn1ccc2ccccc2c1=O ?
HCV inh: 37%; FMDV antiviral: -15%; Shiga toxin inh: 5; CHX counter: -3

Results for O=C(COC(=O)c1ccccc1C(=O)N1CCN(c2ccccc2)CC1)Nc1ccccc1 ?
MARV entry inh: inconclusive; HCV inh: inconclusive; FMDV antiviral: inconclusive; Shiga toxin inh: 14; CHX counter: 1; LASV entry inh: -30%[46.1 µM]

How did O=C(NCCCN1CCN(c2cccc(Cl)c2)CC1)c1sc2ncccc2c1-n1cccc1 do in these assays?
FMDV antiviral: inconclusive; LASV entry inh: -12%[46.1 µM]

What do the screens show for `COc1ccccc1N1CCN(C(=O)c2ccc(-c3ccccc3)cc2)CC1`?
HCV inh: -20%; FMDV antiviral: 37%; Shiga toxin inh: 34; CHX counter: 20*

What do the screens show for `CS(=O)(=O)Nc1cccc(-c2nccc(NCc3cccs3)n2)c1`?
FMDV antiviral: 10%

Results for O=C(Nc1cccc(Cl)c1)Nc1ccc2nccnc2c1 ?
HCV inh: inconclusive; FMDV antiviral: 8%; Shiga toxin inh: 55*; CHX counter: 31*

Results for c1ccc(N2[C@@H]3c4ccccc4C[C@H]2c2ccccc23)cc1 ?
FMDV antiviral: -21%

How did CC(C)Cn1c(C(C)C)nc([N+](=O)[O-])c1S(=O)(=O)c1ccc(F)cc1 do in these assays?
MARV entry inh: inconclusive; HCV inh: inconclusive; FMDV antiviral: 16µM*; Shiga toxin inh: -8; CHX counter: -5; LASV entry inh: -25%

Results for Cc1oc(-c2ccccc2F)nc1CSCC(=O)N1CCN(c2ccccc2)CC1 ?
MARV entry inh: -27%[46.1 µM]; FMDV antiviral: inconclusive; LASV entry inh: -13%[46.1 µM]

Results for COC(=O)CCCC1=CC2=C(c3ccccc3)C(=O)C(C)(OC(=O)C3CCCC3)C(=O)C2=CN1CC1CC1 (stereo unspecified) ?
HCV inh: 7%; FMDV antiviral: -2%; Shiga toxin inh: 14; CHX counter: 0

What do the screens show for `O=C(CN1C(=O)S/C(=C\c2ccc(Cl)cc2)C1=O)NCCCn1ccnc1`?
HCV inh: -4%; FMDV antiviral: -1%; Shiga toxin inh: 26; CHX counter: 17*

How did Cc1ccccc1C(=O)NC(=O)Nc1ccc(-n2nc(C(F)(F)F)cc2C(F)(F)F)cc1 do in these assays?
MARV entry inh: -24%[46.1 µM]; FMDV antiviral: 0%; LASV entry inh: 25%[46.1 µM]

What do the screens show for `O=C(N/N=C/c1c[nH]c2ccccc12)C1CC1(c1ccccc1)c1ccccc1` (stereo unspecified)?
MARV entry inh: inconclusive; HCV inh: inconclusive; FMDV antiviral: 9%; Shiga toxin inh: -6; CHX counter: -1; LASV entry inh: inconclusive

What do the screens show for `CC(NC(=O)c1ccccc1F)c1nnc(SCC(=O)Nc2nccs2)n1C` (stereo unspecified)?
MARV entry inh: -3%[46.1 µM]; HCV inh: 8%; FMDV antiviral: -1%; Shiga toxin inh: 15; CHX counter: -2; LASV entry inh: 1%

Results for COc1cc2c3c(c1OC)C1(C=CC(=O)C=C1)CC3N(C(=O)CCC(=O)O)CC2 (stereo unspecified) ?
HCV inh: 15%; FMDV antiviral: -21%; Shiga toxin inh: -6; CHX counter: -3

Results for CCCCN(C(=O)c1ccc(Cl)cc1)C1CC2CCC(C1)N2C (stereo unspecified) ?
MARV entry inh: inconclusive; HCV inh: 11µM*; FMDV antiviral: -2%; Shiga toxin inh: -12; CHX counter: -2; LASV entry inh: inconclusive

How did CCN(CC)CCCN(C(C)=O)c1nc(-c2cc(OC)ccc2OC)cs1 do in these assays?
MARV entry inh: inconclusive; HCV inh: 6.3µM*; FMDV antiviral: 33%; Shiga toxin inh: -19; CHX counter: -3; LASV entry inh: 17%

How did CC1(c2ccc(Cl)cc2Cl)NC(=O)N(CC(=O)N2CCN(C(=O)c3ccco3)CC2)C1=O (stereo unspecified) do in these assays?
MARV entry inh: inconclusive; HCV inh: -12%; FMDV antiviral: -22%; LASV entry inh: 11%

How did COc1ccc(N(C)S(=O)(=O)c2cccc(C(=O)Nc3nc(C)cs3)c2)cc1 do in these assays?
HCV inh: inconclusive; FMDV antiviral: -10%

What do the screens show for `NC(=O)c1cc([N+](=O)[O-])ccc1NCc1cccc([N+](=O)[O-])c1`?
HCV inh: 5%; FMDV antiviral: 16%

Results for COC(=O)c1c(-c2ccc(C)cc2)csc1NC(=O)C1CC=CCC1C(=O)O (stereo unspecified) ?
MARV entry inh: inconclusive; HCV inh: 8%; FMDV antiviral: 28%; Shiga toxin inh: active; CHX counter: 10; LASV entry inh: inconclusive

How did CC(C)CN=CC1=C(O)c2ccccc2C1=O do in these assays?
MARV entry inh: 1%; HCV inh: 25%; FMDV antiviral: 7%; Shiga toxin inh: 72*; CHX counter: 37*; LASV entry inh: inconclusive

How did O=S(=O)(c1ccc(-c2n[nH]c(=S)o2)cc1)N1CCCCC1 do in these assays?
MARV entry inh: inconclusive; HCV inh: 15%; FMDV antiviral: 5%; Shiga toxin inh: -3; CHX counter: -3; LASV entry inh: 8%

Results for Cc1ccc(C(=O)Nc2nnc(-c3ccco3)o2)cc1 ?
MARV entry inh: inconclusive; HCV inh: -4%; FMDV antiviral: -22%; Shiga toxin inh: 18; CHX counter: 44*; LASV entry inh: inconclusive

What do the screens show for `O=C1Nc2ccccc2Sc2ccccc21`?
HCV inh: 0%; FMDV antiviral: -6%; Shiga toxin inh: -32; CHX counter: -4

How did CC(C)OCCCn1c(=S)[nH]c2ccc(N3CCOCC3)cc2c1=O do in these assays?
MARV entry inh: inconclusive; HCV inh: inconclusive; FMDV antiviral: inconclusive; Shiga toxin inh: -12; CHX counter: 3; LASV entry inh: 5.8µM*
